Results as given in PubChem BioAssay (NCATS).
Values joined by “and” are separate entries in the source; they are usually repeats but may differ in a detail not shown here. Equal values may be shown once. Active and inactive are the calls of the source. Unless noted, the call rests on the fitted dose curve.

How the values were obtained:
[1] = Cell Viability - Jurkat (AID 426;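 active means dose-dependent loss of cell ATP signal giving a full or clear fitted curve, ranked by lower potency value; inconclusive means weak partial curve or response only at the top dose; inactive means no loss of viability signal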; further: potency means the concentration at half of the fitted maximal effect); details: qHTS
Outline: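 qHTS, 1536-well; Jurkat E6-1, 5000 cells/well, complete medium; cpd 40 hr, 37 °C; CellTiter-Glo 20 min RT; luminescence. AC50 by Hill fit.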

[2] = Cell Viability - NIH 3T3 (AID 541; active means well fitted curve in the direction sought with a large enough effect; inconclusive means small, poorly fitted or top-dose-only effect, or another doubt; inactive means no such curve, though single readings can be large; an effect the other way counts as inactive or inconclusive;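 further: plate controls were DMSO alone for no effect and tamoxifen positive control for full effect; nearly all actives have a fitted effect of over 25% in size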); details: NIH 3T3 cell viability, qHTS; activity change, negative = cytotoxicity: at 92.2 µM (top of the series)
Outline: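 Luminescent ATP signal (CellTiter-Glo) served as the viability read-out after NIH 3T3 cells were exposed to compounds over a concentration range for 40 hr at 37 °C. Hill-equation modelling of concentration-response data gave AC50.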

[3] = Cell Viability - H-4-II-E (AID 543; active means well fitted curve in the direction sought with a large enough effect; inconclusive means small, poorly fitted or top-dose-only effect, or another doubt; inactive means no such curve, though single readings can be large; an effect the other way counts as inactive or inconclusive; further: on the % scale 0 is the no-effect control and ±100 the full control effect; nearly all actives have a fitted effect of over 35% in size); details: H-4-II-E rat hepatoma viability; series mostly up to 92.2 µM
Outline: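 Luminescent ATP signal (CellTiter-Glo) served as the viability read-out, with cytotoxicity seen as a concentration-dependent ATP drop. Cells were treated for 40 hours in complete medium. AC50 values derive from Hill-equation modelling.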

[4] = biological target: Estrogen receptor (Homo sapiens) (UniProt P03372); assay: qHTS assay for small molecule antagonists of estrogen receptor alpha signaling (AID 588513; active means well fitted curve in the direction sought with a large enough effect in the signal ratio, with a control signal flat, not every such curve was filed as active; inconclusive means small, poorly fitted or top-dose-only effect, or effect the other way, or a change in a side signal; inactive means no such curve, though single readings can be large or run the other way; the % refers to the signal ratio; further: potency means the concentration at half of the fitted maximal effect); details: ER-alpha-UAS-bla HEK293, beta-lactamase ratio, antagonist mode; series mostly up to 76.9 µM
Sequence of Estrogen receptor (Homo sapiens) (P03372 whole entry, looked up): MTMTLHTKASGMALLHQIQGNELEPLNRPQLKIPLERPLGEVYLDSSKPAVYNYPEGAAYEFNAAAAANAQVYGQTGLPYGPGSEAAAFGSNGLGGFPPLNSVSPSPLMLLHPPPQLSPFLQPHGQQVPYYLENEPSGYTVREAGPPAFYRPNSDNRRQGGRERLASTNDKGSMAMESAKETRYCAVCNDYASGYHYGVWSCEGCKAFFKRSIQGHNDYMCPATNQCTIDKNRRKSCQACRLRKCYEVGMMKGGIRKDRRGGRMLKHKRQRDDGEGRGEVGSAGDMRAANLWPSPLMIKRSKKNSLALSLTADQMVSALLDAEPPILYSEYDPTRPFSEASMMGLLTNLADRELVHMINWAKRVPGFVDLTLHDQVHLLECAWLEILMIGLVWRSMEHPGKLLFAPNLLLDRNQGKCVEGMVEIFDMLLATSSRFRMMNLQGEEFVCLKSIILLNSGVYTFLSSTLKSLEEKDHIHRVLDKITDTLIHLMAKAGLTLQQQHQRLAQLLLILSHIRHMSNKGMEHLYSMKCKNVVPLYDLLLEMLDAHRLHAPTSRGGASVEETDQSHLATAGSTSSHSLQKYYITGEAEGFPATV
Outline: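 Beta-lactamase reporter, antagonist mode, HEK 293 GripTite cells; 0.5nM E2 stimulus, 18 h, 37 C; CCF4 dye 2 h RT; fluorescence. IC50 and efficacy from Hill fits, normalized to E2 and DMSO.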

[5] = biological target: Peroxisome proliferator-activated receptor gamma (Homo sapiens) (UniProt P37231); assay: qHTS assay for small molecule agonists of peroxisome proliferator-activated receptor gamma signaling (AID 588536; active means well fitted curve in the direction sought with a large enough effect in the signal ratio, with a control signal flat, not every such curve was filed as active; inconclusive means small, poorly fitted or top-dose-only effect, or effect the other way, or a change in a side signal; inactive means no such curve, though single readings can be large or run the other way; the % refers to the signal ratio;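 further: 0% = DMSO basal wells and 100% = rosiglitazone at 2 µM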); details: HEK293 PPARg-UAS-bla, beta-lactamase ratio, 16 h, percent of rosiglitazone response, DMSO as zero; series mostly up to 76.7 µM
Sequence of Peroxisome proliferator-activated receptor gamma (Homo sapiens) (P37231 whole entry, looked up): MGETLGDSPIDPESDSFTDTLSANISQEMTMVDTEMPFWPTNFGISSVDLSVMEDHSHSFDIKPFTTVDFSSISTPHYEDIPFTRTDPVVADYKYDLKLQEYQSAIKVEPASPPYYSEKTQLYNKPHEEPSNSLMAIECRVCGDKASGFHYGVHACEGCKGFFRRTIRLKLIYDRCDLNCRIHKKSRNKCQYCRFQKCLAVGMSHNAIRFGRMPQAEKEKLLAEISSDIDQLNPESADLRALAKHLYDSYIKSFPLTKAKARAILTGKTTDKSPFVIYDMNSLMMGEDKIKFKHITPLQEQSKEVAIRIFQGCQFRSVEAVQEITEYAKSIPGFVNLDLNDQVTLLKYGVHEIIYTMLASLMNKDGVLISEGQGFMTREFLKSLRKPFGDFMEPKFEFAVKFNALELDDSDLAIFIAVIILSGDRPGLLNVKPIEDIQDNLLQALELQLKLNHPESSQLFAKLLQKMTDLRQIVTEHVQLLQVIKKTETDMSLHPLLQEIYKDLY
Outline: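 HEK293 UAS-bla reporter line, 1% charcoal/dextran FBS; titration, 16 h, 37 C; CCF4 loading 2 h RT; fluorescence 460/530 nm. Normalized to rosiglitazone 2 uM = 100%, DMSO = 0%.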

[6] = qHTS assay for small molecule activators of the p53 signaling pathway (AID 651743; active means well fitted activation curve with a large enough effect in the signal ratio, not every such curve was filed as active; inconclusive means small, poorly fitted or top-dose-only effect, or a change in a side signal; the % refers to the signal ratio; further: % of control where 0% means no effect); details: HCT-116 p53RE-bla, beta-lactamase FRET ratio, 16 h; activation: stronger effect = higher value
Outline: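 Read-out is fluorescence intensity from the LiveBLAzer B/G FRET substrate, added for 2 hours at room temperature after HCT-116 p53RE-bla cells had been incubated with compounds for 16 hours at 37 C.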

[7] = qHTS assay for environmental chemicals that activate the Aryl hydrocarbon Receptor (AhR) signaling pathway (AID 651777; active means well fitted curve in the direction sought with a large enough effect; inconclusive means small, poorly fitted or top-dose-only effect, or another doubt; inactive means no such curve, though single readings can be large; an effect the other way counts as inactive or inconclusive; further: nearly all actives have a fitted effect of over 15% in size; further: potency means the concentration at half of the fitted maximal effect; on activation: % of control where 0% means no effect); details: 1A2-DRE human hepatoma cells, luciferase, 24 h; activation: stronger effect = higher value
Outline: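 Human hepatoma 1A2-DRE cells stably carrying a DRE/CYP1A2 promoter–luciferase reporter, 1,200 cells/well, exposed to compound 24 hr at 37 C. Luciferase read by One-Glo luminescence after 30 min at room temperature; increased signal marks AhR activation.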

[8] = Cell Viability - HepG2 (AID 433); details: qHTS;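 further: potency means the concentration at half of the fitted maximal effect; potency for ATP loss meaning cytotoxicity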
Outline: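 ATP luminescence (CellTiter-Glo) after 40 h compound exposure, 37 °C, HepG2, 1500 cells/well, complete medium. Normalized: DMSO = basal, 100 uM tamoxifen = 100% inhibition. AC50 via standard Hill equation.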

[9] = Cell Viability - LYMP2-022 (AID 987; active means well fitted curve in the direction sought with a large enough effect; inconclusive means small, poorly fitted or top-dose-only effect, or another doubt; inactive means no such curve, though single readings can be large; an effect the other way counts as inactive or inconclusive;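 further: 0% = DMSO alone and full effect = tetraoctylammonium bromide at 92 µM; nearly all actives have a fitted effect of over 55% in size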); details: LYMP2-022 lymphoblastoid cell viability; series mostly up to 92.2 µM
Outline: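 qHTS: human lymphoblastoid cells 2500/well; 5 hr 37 C; cpd added; 24 hr 37 C; CellTiter-Glo, 30 min RT; luminescence. AC50 via Hill fit; tetraoctylammonium bromide positive ctrl.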

[10] = Cell Viability - LYMP2-024 (AID 988; active means well fitted curve in the direction sought with a large enough effect; inconclusive means small, poorly fitted or top-dose-only effect, or another doubt; inactive means no such curve, though single readings can be large; an effect the other way counts as inactive or inconclusive;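 further: plate controls were DMSO only for no effect and 92 µM tetraoctylammonium bromide for full effect; nearly all actives have a fitted effect of over 60% in size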); details: LYMP2-024 lymphoblastoid cell viability; series mostly up to 92.2 µM
Outline: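 Steps: seed 2500 cells/well, 5 hr 37 C; add compound, 24 hr 37 C; add CellTiter-Glo, 30 min room temperature; read luminescence. AC50 derived by Hill modelling of concentration-dependent ATP loss.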

[11] = biological target: Bile acid receptor (Homo sapiens) (UniProt Q96RI1); assay: qHTS assay for small molecule agonists of farnesoid X receptor signaling (AID 588527); details: HEK293T FXR-UAS-bla, beta-lactamase ratio, 16 h; stronger effect = higher value;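 further: 0% = vehicle basal and 100% = reference agonist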
Sequence of Bile acid receptor (Homo sapiens) (Q96RI1 whole entry, looked up): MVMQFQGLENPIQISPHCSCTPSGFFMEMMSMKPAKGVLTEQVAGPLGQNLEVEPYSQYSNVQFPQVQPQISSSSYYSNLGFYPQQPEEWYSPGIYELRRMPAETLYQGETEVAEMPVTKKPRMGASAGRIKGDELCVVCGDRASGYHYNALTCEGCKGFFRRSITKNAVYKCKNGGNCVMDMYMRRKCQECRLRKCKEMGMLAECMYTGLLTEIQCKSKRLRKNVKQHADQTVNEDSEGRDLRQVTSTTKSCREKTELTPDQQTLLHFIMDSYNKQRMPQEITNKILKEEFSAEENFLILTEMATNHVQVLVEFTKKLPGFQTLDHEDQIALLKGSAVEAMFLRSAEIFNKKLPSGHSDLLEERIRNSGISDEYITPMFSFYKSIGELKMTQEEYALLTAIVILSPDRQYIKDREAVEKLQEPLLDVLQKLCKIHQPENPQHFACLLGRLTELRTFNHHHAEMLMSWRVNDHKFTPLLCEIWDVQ
Outline: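 Quantitative HTS used FXR-UAS-bla HEK293T cells with 16 h compound incubation at 37 C. EC50 values came from concentration-response curves normalized to chenodeoxycholic acid.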

[12] = biological target: Glucocorticoid receptor (Homo sapiens) (UniProt P04150); assay: qHTS assay for small molecule agonists of glucocorticoid receptor signaling (AID 588532; active means well fitted curve in the direction sought with a large enough effect in the signal ratio, with a control signal flat; inconclusive means small, poorly fitted or top-dose-only effect, or a change in a side signal; inactive means no such curve, though single readings can be large or run the other way; the % refers to the signal ratio;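 further: 100% = dexamethasone at 0.1 µM and 0% = DMSO only wells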); details: HeLa MMTV-bla, beta-lactamase ratio, agonist, 18 h; stronger effect = higher value; percent of dexamethasone control, DMSO zero
Sequence of Glucocorticoid receptor (Homo sapiens) (P04150 whole entry, looked up): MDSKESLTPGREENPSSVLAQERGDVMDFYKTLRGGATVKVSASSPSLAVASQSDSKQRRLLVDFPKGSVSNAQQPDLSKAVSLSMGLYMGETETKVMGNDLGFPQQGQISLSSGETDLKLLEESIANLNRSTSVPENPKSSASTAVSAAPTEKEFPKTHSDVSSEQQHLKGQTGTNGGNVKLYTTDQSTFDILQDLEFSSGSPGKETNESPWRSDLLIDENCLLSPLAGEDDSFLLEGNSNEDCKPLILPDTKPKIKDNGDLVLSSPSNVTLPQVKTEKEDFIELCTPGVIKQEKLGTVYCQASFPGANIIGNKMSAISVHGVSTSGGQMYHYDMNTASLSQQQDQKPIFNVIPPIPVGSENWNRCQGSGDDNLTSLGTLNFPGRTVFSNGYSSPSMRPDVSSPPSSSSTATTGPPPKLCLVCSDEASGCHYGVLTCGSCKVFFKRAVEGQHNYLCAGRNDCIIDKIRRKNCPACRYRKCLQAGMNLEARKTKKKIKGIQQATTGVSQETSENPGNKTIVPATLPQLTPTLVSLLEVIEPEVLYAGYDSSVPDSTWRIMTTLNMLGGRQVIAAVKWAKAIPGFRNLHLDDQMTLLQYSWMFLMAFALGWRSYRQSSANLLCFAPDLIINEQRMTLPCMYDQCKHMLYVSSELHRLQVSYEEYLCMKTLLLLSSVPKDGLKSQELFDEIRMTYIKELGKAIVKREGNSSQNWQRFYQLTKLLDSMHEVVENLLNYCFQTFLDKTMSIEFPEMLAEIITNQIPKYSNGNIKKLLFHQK
Outline: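 Using MMTV-bla HeLa cells in medium with 1% stripped FBS and 25 mM HEPES, compounds were titrated and incubated overnight-length (18 h). Beta-lactamase cleavage of CCF4 was quantified by dual-emission fluorescence.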

[13] = qHTS assay for small molecule antagonists of peroxisome proliferator-activated receptor delta signaling (AID 588535; active means well fitted inhibition curve with a large enough effect in the signal ratio, with a control signal flat, not every such curve was filed as active; inconclusive means small, poorly fitted or top-dose-only effect, or effect the other way, or a change in a side signal; inactive means no such curve, though single readings can be large or run the other way; the % refers to the signal ratio;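 on max response: cells co-treated with a PPAR-delta agonist as stimulator during compound exposure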); details: HEK293T PPARd-UAS-bla, beta-lactamase FRET ratio, 18 h; 460 nm channel
Outline: (§1)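 HEK293T PPAR-delta-UAS-bla cells, 4000/well, 2% charcoal/dextran FBS; 5 h 37 C; cpd titration; 18 h 37 C; CCF4 2 h RT; FI 460/530 nm; Hill fit → IC50, efficacy.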

[14] = biological target: Peroxisome proliferator-activated receptor delta (Homo sapiens) (UniProt Q03181); assay: as above; details: HEK293T PPARd-UAS-bla, beta-lactamase FRET ratio, 18 h; series mostly up to 76.7 µM
Sequence of Peroxisome proliferator-activated receptor delta (Homo sapiens) (Q03181 whole entry, looked up): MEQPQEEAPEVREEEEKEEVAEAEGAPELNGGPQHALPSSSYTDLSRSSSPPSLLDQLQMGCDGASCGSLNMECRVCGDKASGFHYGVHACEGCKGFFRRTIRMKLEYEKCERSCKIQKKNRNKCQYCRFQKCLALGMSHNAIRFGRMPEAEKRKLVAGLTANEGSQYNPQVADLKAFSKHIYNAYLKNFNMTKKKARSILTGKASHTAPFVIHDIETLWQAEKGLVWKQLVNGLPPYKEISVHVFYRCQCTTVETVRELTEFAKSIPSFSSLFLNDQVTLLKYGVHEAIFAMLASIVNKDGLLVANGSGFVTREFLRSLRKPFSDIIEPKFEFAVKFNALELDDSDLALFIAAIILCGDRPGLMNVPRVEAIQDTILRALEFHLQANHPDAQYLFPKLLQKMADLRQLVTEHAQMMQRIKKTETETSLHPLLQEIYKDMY
Outline: as §1

[15] = biological target: Vitamin D3 receptor (Homo sapiens) (UniProt P11473); assay: qHTS assay for small molecule agonists of vitamin D receptor signaling (AID 588543); details: HEK293T VDR-UAS-bla, beta-lactamase ratio, 16 h; series mostly up to 76.8 µM;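 further: 0% = DMSO basal and 100% = reference agonist control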
Sequence of Vitamin D3 receptor (Homo sapiens) (P11473 whole entry, looked up): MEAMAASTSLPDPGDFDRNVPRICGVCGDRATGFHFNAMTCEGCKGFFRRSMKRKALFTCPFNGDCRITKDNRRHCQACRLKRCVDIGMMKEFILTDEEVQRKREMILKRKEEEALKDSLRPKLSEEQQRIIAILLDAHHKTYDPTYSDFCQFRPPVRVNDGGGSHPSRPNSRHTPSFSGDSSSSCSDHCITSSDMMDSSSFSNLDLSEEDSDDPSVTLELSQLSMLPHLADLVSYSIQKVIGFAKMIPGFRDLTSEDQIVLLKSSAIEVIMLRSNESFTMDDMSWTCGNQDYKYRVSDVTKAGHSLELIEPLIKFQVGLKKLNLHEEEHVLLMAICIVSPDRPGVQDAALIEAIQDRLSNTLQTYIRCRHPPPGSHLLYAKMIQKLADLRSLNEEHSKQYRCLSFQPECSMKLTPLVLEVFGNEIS
Outline: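 β-lactamase reporter, VDR-UAS-bla HEK293T, agonist mode. Cells plated 5 h at 37 °C, compound titration 16 h at 37 °C, CCF4 dye 2 h RT, ratio 460/530 nm. Hill fit → EC50, efficacy vs 50 nM 1α,25-(OH)2D3.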

[16] = biological target: Thyroid hormone receptor beta (Homo sapiens) (UniProt P10828); assay: qHTS assay for small molecule agonists of thyroid hormone receptor beta signaling (AID 588545); details: TR-UAS-bla GripTite HEK 293, beta-lactamase ratio, agonist mode, 18 h; series mostly up to 76.7 µM
Sequence of Thyroid hormone receptor beta (Homo sapiens) (P10828 whole entry, looked up): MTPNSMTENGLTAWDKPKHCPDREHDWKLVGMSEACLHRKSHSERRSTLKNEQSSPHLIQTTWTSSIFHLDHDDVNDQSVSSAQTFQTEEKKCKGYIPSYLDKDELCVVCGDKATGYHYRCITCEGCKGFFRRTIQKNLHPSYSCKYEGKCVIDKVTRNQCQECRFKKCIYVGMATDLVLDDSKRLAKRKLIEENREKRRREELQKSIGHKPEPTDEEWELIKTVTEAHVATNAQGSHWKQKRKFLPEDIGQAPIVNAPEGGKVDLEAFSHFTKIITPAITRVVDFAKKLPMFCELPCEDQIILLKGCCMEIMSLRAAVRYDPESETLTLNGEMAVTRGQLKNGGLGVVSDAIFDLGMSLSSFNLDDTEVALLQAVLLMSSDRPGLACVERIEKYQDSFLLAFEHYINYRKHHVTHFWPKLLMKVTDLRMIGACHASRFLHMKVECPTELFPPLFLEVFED
Outline: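 Cells (2500/well) were seeded, incubated 4 hrs at 37 C, dosed with a compound series, incubated 18 hrs, loaded with CCF4 dye for 2 hrs at RT, then read for fluorescence. Data were scaled between DMSO (0%) and 10 nM T3 (100%).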

[17] = qHTS assay for small molecule agonists of the antioxidant response element (ARE) signaling pathway measured by Nrf2-dependant transcriptional activity (AID 720636; active means well fitted curve in the direction sought with a large enough effect in the repeat runs; inconclusive means weak or mixed curves; inactive means no such curve, though single readings can be large; an effect the other way counts as inactive or inconclusive; further: % of control where 0% means no effect); details: ARE-luc HepG2, Nrf2 luciferase reporter, 16 h; series mostly up to 92.4 µM
Outline: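 ARE-luc HepG2 cells carrying an Nrf2-responsive luciferase reporter, in medium with 1% dialyzed FBS, exposed to compound for 16 hr at 37 C, 5% CO2. Luminescence read 30 min after ONE-Glo addition.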

[18] = Cell Viability - MRC5 (AID 434); details: MRC5 lung fibroblast viability, qHTS;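 further: potency means the concentration at half of the fitted maximal effect; potency reflects cytotoxicity seen as loss of intracellular ATP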
Outline: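 qHTS cytotoxicity in human lung fibroblast MRC5 cells; 40 hr treatment, 37 °C; cellular ATP by luciferase luminescence; DMSO = 0%, 100 uM tamoxifen = 100% inhibition; Hill-fit AC50.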

[19] = biological target: Estrogen receptor (Homo sapiens) (UniProt P03372); assay: qHTS assay for small molecule agonists of estrogen receptor alpha signaling (AID 588514); details: ER-alpha-UAS-bla HEK293, beta-lactamase ratio, 18 h; series mostly up to 76.8 µM;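 further: 0% = vehicle only and 100% = reference agonist; nearly all actives have a fitted effect of over 70% in size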
Outline: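 Cells were plated at 5000/well, incubated 4 hrs at 37 C, dosed with compound titration series, incubated 18 hrs at 37 C, loaded with CCF4 dye for 2 hrs at RT, then fluorescence was read.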

[20] = biological target: Glucocorticoid receptor (Homo sapiens) (UniProt P04150); assay: qHTS assay for small molecule antagonists of glucocorticoid receptor signaling (AID 588533; active means well fitted inhibition curve with a large enough effect in the signal ratio, with a control signal flat, not every such curve was filed as active; inconclusive means small, poorly fitted or top-dose-only effect, or effect the other way, or a change in a side signal; the % refers to the signal ratio;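 further: cells stimulated with 2 nM dexamethasone as agonist; on the % scale 0 is the no-effect control and ±100 the full control effect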); details: HeLa MMTV-bla, GRE beta-lactamase ratio, antagonist mode, 18 h; series mostly up to 76.8 µM
Outline: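 Antagonist-mode qHTS: compound titrations added to GRE-bla HeLa cells, then dexamethasone 2 nM final; 18 h, 37 C. CCF4 FRET fluorescence normalized to dexamethasone and DMSO; IC50 from Hill fit.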

Nc1cccc2ccccc12
active: Potency [1] 33 µM | Potency [7] 44.7 µM
inactive: Potency [2] | Potency [3] | Potency [4] | outcome [5] | activation [6] -3.1%

CCN(N=O)C(N)=O
-10.7%: max response [13]
inactive: Potency [8] > 92 µM | Potency [2] | Potency [3] | Potency [9] | Potency [10] | Potency [4] | activation [11] -1.35% | activation [12] -3.98% | outcome [14] | outcome [5] | outcome [15] | Potency [16] | activation [6] 0.306% | activation [7] 0.0477% | Potency [17]

COc1cc(-c2ccc(N)c(OC)c2)ccc1N
17.7% and -36%: max response [13]
inactive: Potency [1] > 92 µM | Potency [18] > 92 µM | Potency [3] | Potency [10] | outcome [14] | outcome [5] | outcome [15] | Potency [16] | activation [6] 0.265% and -0.413% and 0.709% | Potency [17]

COP(=S)(OC)SCn1nnc2ccccc2c1=O
active: Potency [4] 31.6 µM [inconclusive]
inactive: Potency [1] > 92 µM | Potency [8] > 92 µM | Potency [9] | Potency [10] | Potency [19] | outcome [5] | outcome [15] | Potency [16] | activation [6] 1.84% and 3.37% | activation [7] 2.58% and 5.04% | Potency [17]

C/C=C/C=O
inactive: Potency [1] > 92 µM | Potency [18] > 92 µM | Potency [2] | Potency [10] | activation [12] 3.01% | outcome [5] | outcome [15] | Potency [16] | Potency [17]

CC(C)(COCC1CO1)COCC1CO1 (centres undefined)
0.207%: max response [13]
inactive: Potency [8] > 92 µM | Potency [18] > 92 µM | Potency [3] | Potency [9] | Potency [10] | Potency [4] | Potency [19] | activation [11] 1.49% | outcome [20] | outcome [14] | outcome [5] | outcome [15] | activation [7] -0.0471% | Potency [17]

c1ccc(N=NNc2ccccc2)cc1
inactive: Potency [1] > 92 µM | Potency [2] | Potency [3] | Potency [9] | Potency [4] | Potency [19] | outcome [14] | outcome [5] | outcome [15] | Potency [16]
active: Potency [7] 12.6 µM and 1.41 µM
-9.27% and 22.4%: max response [13]

C(CCOCC1CO1)COCC1CO1 (centres undefined)
-10%: max response [13]
inactive: Potency [18] > 92 µM | Potency [2] | Potency [3] | Potency [4] | activation [11] -2.57% | activation [12] -0.372% | outcome [20] | outcome [14] | outcome [15] | activation [7] 0.374%

CCCC[N+](=O)[O-]
inactive: Potency [2] | Potency [3] | Potency [9] | Potency [4] | Potency [19] | activation [11] -0.886% | outcome [20] | outcome [5] | Potency [16] | activation [7] 0.218% | Potency [17]
